# Test results: PubChem BioAssay (NCATS)
# Where “and” joins values, the source holds several entries; their conditions need not be identical. Identical values can stand only once. Results filed as inconclusive are left out. Where a call stands in place of a potency, no number is given. Where a structure was tested more than once in an assay, its records may differ in their call. Calls of active or inactive are those of the source. Calls come from the whole dose curve; as a rule, active = well fitted curve in the direction sought with a large enough effect; inconclusive = small, poorly fitted or top-dose-only effect, or another doubt; inactive = no such curve, though single readings can be large; an effect the other way counts as inactive or inconclusive.
# Columns and labels:
# C33A = assay: Primary qHTS to identify gynecologic anti-cancer compounds using libraries of approved drugs and bioactive compounds (AID 1345084); conditions: Gynecologic cancer cell panel viability, ATPlite luminescence, 48 h; series mostly up to 57.5 µM; note: nearly all actives have a fitted effect of over 55% in size
# Method in brief: (§1)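 Cell viability after 48 h drug treatment, ATPlite luminescence readout; five doses.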
# CAOV3 = assay: as above; conditions: Gynecologic cancer cell panel viability, ATPlite luminescence, 48 h; series mostly up to 57.5 µM
# Method in brief: as §1
# CASKI = assay: as above; conditions: Gynecologic cancer cell panel viability, ATPlite luminescence, 48 h; series mostly up to 57.5 µM
# Method in brief: as §1
# Es-2 = assay: as above; conditions: Gynecologic cancer cell panel viability, ATPlite luminescence, 48 h; series mostly up to 57.5 µM
# Method in brief: as §1
# HeLa = assay: as above; conditions: Gynecologic cancer cell panel viability, ATPlite luminescence, 48 h; series mostly up to 57.5 µM
# Method in brief: as §1
# Hek293T = assay: as above; conditions: Gynecologic cancer cell panel viability, ATPlite luminescence, 48 h, control line for the selectivity index; series mostly up to 57.5 µM
# Method in brief: as §1
# JEG-3 = assay: as above; conditions: Gynecologic cancer cell panel viability, ATPlite luminescence, 48 h; series mostly up to 57.5 µM
# Method in brief: as §1
# OV90 = assay: as above; conditions: Gynecologic cancer cell panel viability, ATPlite luminescence, 48 h; series mostly up to 57.5 µM
# Method in brief: as §1
# WaGa = assay: qHTS assay to identify novel small-molecules to repurpose for Merkel cell carcinoma treatment (AID 1296009); conditions: MCC and control cell lines, CellTiter-Glo viability, 72 h; series mostly up to 46 µM; note: nearly all actives have a fitted effect of over 60% in size
# Method in brief: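 Dose-response viability screen; 72 hr exposure at 37 degree celsius; CellTiter-Glo added, 10 min room temperature, luminescence read; RLUs scaled between no-cell and DMSO wells.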
# Potency is the fitted concentration of half-maximal effect.
SMILES,Potency (C33A),Potency (CAOV3),Potency (CASKI),Potency (Es-2),Potency (HeLa),Potency (Hek293T),Potency (JEG-3),Potency (OV90),Potency (WaGa)
CC1=C(C(=O)OC(C)C)C(c2cccc([N+](=O)[O-])c2)C(C(=O)OC2CN(C(c3ccccc3)c3ccccc3)C2)=C(N)N1 (stereo not given),inactive,inactive,inactive,inactive,inactive,inactive,inactive,inactive,
CCOC(=O)[C@H](CCc1ccccc1)N[C@@H](C)C(=O)N1Cc2ccccc2C[C@H]1C(=O)O,inactive,inactive,inactive,inactive,inactive,inactive,inactive,inactive,
CN(C)CCCOc1nn(Cc2ccccc2)c2ccccc12,inactive,inactive,inactive,inactive,inactive,inactive,inactive,14.1 µM (active) and inactive,
CN1C(CCl)Nc2cc(Cl)c(S(N)(=O)=O)cc2S1(=O)=O (stereo not given),inactive,inactive,inactive,inactive,inactive,inactive,inactive,inactive,
Nc1ccc(C(=O)Nc2ccccc2N)cc1,inactive,inactive,inactive,,,inactive,inactive,,2.66 µM (active)
CC(=O)N/N=C/c1ccc([N+](=O)[O-])o1,inactive,inactive,inactive,inactive,inactive,inactive,inactive,inactive,23.7 µM (active)
C/C=C/c1ccc(OC)cc1,inactive,inactive,inactive,inactive,inactive,inactive,inactive,inactive,
Oc1ccc(O)cc1,inactive,inactive,inactive,inactive,inactive,inactive,inactive,inactive,1.88 µM (active)
Oc1c(Cl)cc(Cl)cc1Sc1cc(Cl)cc(Cl)c1O,inactive,inactive,inactive,inactive,inactive,inactive,inactive,inactive,
CC(=O)Oc1ccc(C(c2ccc(OC(C)=O)cc2)c2ccccn2)cc1,inactive,inactive,,inactive,,inactive,inactive,,inactive
C=C(CC)C(=O)c1ccc(OCC(=O)O)c(Cl)c1Cl,inactive,inactive,inactive,inactive,inactive,,inactive,inactive,13.3 µM (active)
COc1ccc(CCN2CCC(Nc3nc4ccccc4n3Cc3ccc(F)cc3)CC2)cc1,,,,,28.2 µM (active),,,,21.1 µM (active)
CCCCc1nc(Cl)c(CO)n1Cc1ccc(-c2ccccc2-c2nn[nH]n2)cc1,inactive,inactive,inactive,inactive,inactive,inactive,inactive,inactive,
CCCCCCCCCCCCCCNCCO,,,inactive,inactive,inactive,inactive,inactive,inactive,inactive
CCN(CC)C(=O)/C(C#N)=C/c1cc(O)c(O)c([N+](=O)[O-])c1,inactive,inactive,inactive,inactive,inactive,inactive,inactive,,
COc1cc(C(=S)N2CCOCC2)cc(OC)c1OC,inactive,inactive,inactive,inactive,inactive,inactive,inactive,inactive,
CC(O)C(=O)O (stereo not given),inactive,inactive,inactive,inactive,inactive,inactive,inactive,inactive,
COc1cc(N)c(Cl)cc1C(=O)NC1CCN(CCCOc2ccc(F)cc2)CC1OC (stereo not given),inactive,inactive,inactive,inactive,inactive,inactive,inactive,25.1 µM (active),inactive
O=C(CCN1CCC(c2ccccc2)C1)c1ccc2c(c1)OCCO2 (stereo not given),inactive,inactive,inactive,inactive,inactive,inactive,inactive,inactive,2.99 µM (active)
N[C@H](Cc1c[nH]c2ccccc12)C(=O)O,inactive,inactive,inactive,inactive,inactive,inactive,inactive,inactive,inactive
O=C(OCCOCCO)c1ccccc1Nc1cccc(C(F)(F)F)c1,inactive,inactive,inactive,inactive,inactive,inactive,inactive,inactive,
CC(Cc1ccccc1)(NC(=O)CN)c1ccccc1 (stereo not given),inactive,inactive,inactive,inactive,inactive,inactive,inactive,inactive,
CCOC(=O)/C=C(C)/C=C/C=C(C)/C=C/c1c(C)cc(OC)c(C)c1C,inactive,inactive,inactive,inactive,inactive,inactive,inactive,inactive,
O=C(CCCN1CCC(O)(c2ccc(Br)cc2)CC1)c1ccc(F)cc1,inactive,,inactive,inactive,inactive,inactive,inactive,,
COc1ccc(/C=C/C(=O)c2ccc(OC)cc2OC)cc1,,,,inactive,inactive,inactive,inactive,,
C[C@]12C=CC(=O)C=C1CC[C@@H]1[C@@H]2[C@@H](O)C[C@@]2(C)[C@H]1CC[C@]2(O)C(=O)CO,inactive,,inactive,inactive,inactive,inactive,inactive,inactive,

SMILES,Potency (C33A),Potency (CAOV3),Potency (CASKI),Potency (Es-2),Potency (HeLa),Potency (Hek293T),Potency (JEG-3),Potency (OV90),Potency (WaGa)
O=C1OCCN1/N=C/c1ccc([N+](=O)[O-])o1,inactive,,inactive,inactive,inactive,inactive,inactive,inactive,
CCCCOc1cc(C(=O)NCCN(CC)CC)c2ccccc2n1,inactive,,inactive,,,inactive,inactive,,
CC(=O)OCC(=O)[C@@]1(O)CC[C@H]2[C@@H]3CCC4=CC(=O)C=C[C@]4(C)[C@H]3[C@@H](O)C[C@@]21C,inactive,,inactive,inactive,inactive,inactive,inactive,inactive,
Oc1c(I)cc(I)c2cccnc12,inactive,inactive,inactive,,inactive,inactive,inactive,inactive,
CC(=O)OCC(=O)[C@@]12OC(C)(C)O[C@@H]1C[C@H]1[C@@H]3C[C@H](F)C4=CC(=O)C=C[C@]4(C)[C@@]3(F)[C@@H](O)C[C@@]12C,inactive,,inactive,inactive,inactive,inactive,inactive,inactive,
CN1CCC(=C2c3ccccc3Sc3ccccc32)CC1,inactive,,inactive,inactive,inactive,inactive,inactive,,
COC1=CC(=O)C[C@@H](C)[C@]12Oc1c(Cl)c(OC)cc(OC)c1C2=O,inactive,inactive,inactive,inactive,inactive,inactive,inactive,inactive,
CC/C(=C(/CC)c1ccc(O)cc1)c1ccc(O)cc1,inactive,inactive,inactive,inactive,inactive,inactive,inactive,inactive,
CC(C)NC[C@@H](O)COc1cccc2ccccc12,inactive,inactive,,inactive,inactive,inactive,inactive,inactive,
CCCCCCCCCCOCC(O)CN (stereo not given),,31.6 µM (active),,,inactive,inactive,inactive,,
CC(=O)c1ccc2c(c1)N(CCCN1CCC(CCO)CC1)c1ccccc1S2,inactive,,,inactive,inactive,inactive,inactive,,
COc1ccc(CN2CCN(C(c3ccc(F)cc3)c3ccc(F)cc3)CC2)c(OC)c1OC,inactive,,inactive,inactive,inactive,inactive,inactive,inactive,
O=C(O)CCCCC(=O)O,inactive,,inactive,inactive,inactive,inactive,inactive,inactive,
CC(C)(C)CC(C)(C)c1ccc(O)c(Cc2ccc(Cl)cc2Cl)c1,inactive,inactive,inactive,,,,inactive,inactive,
C=C1C(=C/C=C2\CCC[C@]3(C)[C@@H]([C@H](C)/C=C/[C@@H](O)C4CC4)CC[C@@H]23)C[C@@H](O)C[C@@H]1O,inactive,inactive,inactive,inactive,inactive,inactive,inactive,inactive,
CN(C(=O)CN(CCO)CC(=O)N(C)C(C)(C)Cc1ccccc1)C(C)(C)Cc1ccccc1,inactive,,inactive,inactive,inactive,inactive,inactive,inactive,
CCN1CCCC1=O,inactive,inactive,inactive,inactive,inactive,inactive,inactive,inactive,
CN(C)CC/C=C1\c2ccccc2Sc2ccc(Cl)cc21,inactive,,inactive,inactive,inactive,inactive,inactive,,
Oc1ccc(Cl)c2cccnc12,inactive,inactive,inactive,inactive,inactive,inactive,inactive,inactive,
CC(C)=CCC1C(=O)N(c2ccccc2)N(c2ccccc2)C1=O,inactive,,inactive,inactive,inactive,inactive,inactive,inactive,
C[C@@H]1CN(CCCn2c3ccccc3c3ccccc32)C[C@H](C)N1,22.4 µM (active),,,,,,,25.1 µM (active),
C[C@]12CCC(=O)C=C1[C@@H]1C[C@@H]1[C@H]1[C@@H]3[C@@H]4C[C@@H]4[C@@]4(CCC(=O)O4)[C@@]3(C)CC[C@@H]12,,inactive,inactive,inactive,3.55 µM (active),inactive,inactive,,
Nc1ccn([C@@H]2O[C@H](CO)[C@@H](O)C2(F)F)c(=O)n1,inactive,631 nM (active) and 1.12 µM (active),inactive,,inactive,inactive,inactive,,
CN(C)/N=N/c1nc[nH]c1C(N)=O,,inactive,,,,,inactive,,
COc1cccc(OC)c1C(=O)N[C@@H]1C(=O)N2[C@@H]1SC(C)(C)[C@@H]2C(=O)O,inactive,,inactive,inactive,inactive,inactive,inactive,inactive,
